We go through 30 compounds from ChEMBL document CHEMBL1201862, “PubChem BioAssay data set” (2004).

Molecules are shown by their SMILES. The campaign covered roughly 400,000 compounds. About 2,100 (0.53%) were called active. Not shown: some 14% with an inconclusive outcome. How the calls were made is not given here. The full list was thinned out, with actives kept by preference.

Sequence of Ataxin-2 (Homo sapiens) (Q99700 whole entry): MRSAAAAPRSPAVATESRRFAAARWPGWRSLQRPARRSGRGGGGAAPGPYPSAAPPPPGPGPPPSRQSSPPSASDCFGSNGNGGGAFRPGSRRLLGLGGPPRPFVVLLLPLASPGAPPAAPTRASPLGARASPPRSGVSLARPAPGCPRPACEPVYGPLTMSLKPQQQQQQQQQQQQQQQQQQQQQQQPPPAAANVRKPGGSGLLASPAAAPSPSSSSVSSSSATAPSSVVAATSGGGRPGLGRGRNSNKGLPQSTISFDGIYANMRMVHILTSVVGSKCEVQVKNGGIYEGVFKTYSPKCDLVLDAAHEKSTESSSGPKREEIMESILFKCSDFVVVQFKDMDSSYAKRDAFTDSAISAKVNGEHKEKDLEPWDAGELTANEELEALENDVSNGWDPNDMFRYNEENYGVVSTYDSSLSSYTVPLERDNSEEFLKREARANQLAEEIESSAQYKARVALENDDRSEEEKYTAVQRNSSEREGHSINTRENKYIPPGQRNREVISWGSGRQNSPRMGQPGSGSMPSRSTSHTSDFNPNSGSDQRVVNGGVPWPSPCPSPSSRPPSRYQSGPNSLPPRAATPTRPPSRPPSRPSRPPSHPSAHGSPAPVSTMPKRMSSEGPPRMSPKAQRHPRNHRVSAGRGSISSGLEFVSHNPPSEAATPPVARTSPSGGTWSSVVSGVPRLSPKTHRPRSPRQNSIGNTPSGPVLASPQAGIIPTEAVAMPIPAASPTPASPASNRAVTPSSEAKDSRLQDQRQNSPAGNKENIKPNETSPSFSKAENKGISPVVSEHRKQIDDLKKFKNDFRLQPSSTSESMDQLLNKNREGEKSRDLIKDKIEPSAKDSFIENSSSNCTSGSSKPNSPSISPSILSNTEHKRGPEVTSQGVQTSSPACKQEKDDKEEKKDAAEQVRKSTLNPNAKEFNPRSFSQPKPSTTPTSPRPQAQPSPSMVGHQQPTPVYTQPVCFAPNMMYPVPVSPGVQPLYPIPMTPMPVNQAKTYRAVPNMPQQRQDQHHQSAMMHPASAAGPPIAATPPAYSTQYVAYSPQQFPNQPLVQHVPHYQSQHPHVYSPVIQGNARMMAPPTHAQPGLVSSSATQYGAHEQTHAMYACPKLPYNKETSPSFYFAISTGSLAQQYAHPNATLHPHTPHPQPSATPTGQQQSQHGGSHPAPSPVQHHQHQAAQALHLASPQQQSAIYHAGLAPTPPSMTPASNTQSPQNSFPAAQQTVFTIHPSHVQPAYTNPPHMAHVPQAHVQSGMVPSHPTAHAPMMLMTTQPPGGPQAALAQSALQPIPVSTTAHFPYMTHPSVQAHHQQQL

This test addresses Ataxin-2 (Homo sapiens) (UniProt Q99700). Put plainly: qHTS for Inhibitors of ATXN expression. Type of test: functional. On the technique in general: qHTS replaces the single test concentration by a dilution series.
On to `CCN(CC)S(=O)(=O)c1cc(NC(=O)C2CC(=O)N(Cc3ccccc3)C2)ccc1Cl` (stereo not given), for which the Potency result was “inactive”. For `COc1ccc(CN(C)CC(=O)Nc2ccc(SC(F)F)cc2)cc1OC`, the Potency entry is “inactive”. As for `COc1ccc(CC(=O)Nc2nn(C)c3nc4c(C)cccc4cc23)cc1`, the Potency entry was “inactive”.

As for `Cc1ccccc1/C=N/Nc1ccnc2cc(Cl)ccc12`, the Potency is 28.2 µM (active). The same measure for `O=S(=O)(c1ccc(SCCOc2ccccc2)nc1)N1CCCC1`: “inactive”; for `CCN(CC)c1ccc(C(=O)N/N=C/c2ccc(N3CCOCC3)cc2)cc1`: “inactive”; for `Cc1ccc(-n2cc(CNCCCN3CCCC3=O)c(-c3ccc(F)cc3)n2)cc1`: 25.1 µM (active). Consider `O=C(NCCCn1ccnc1)c1ccc(-c2ccccc2)cc1`, for which the Potency entry is “inactive”. `C=CCc1c(O)c(CC)cc2c(C)cc(=O)oc12`: the Potency entry is “inactive”.

Take `COc1cccc(CNC(=O)CCCc2nnc3n(C)c(=O)c4sccc4n23)c1`: the Potency result is “inactive”. The same measure for `O=C(Cc1cc(=O)oc2cc(O)ccc12)NCC1CCC(C(=O)O)CC1` (stereo not given): “inactive”. Take `COc1ccc(-c2cnc(C(N)=O)c(O)n2)cc1`: the Potency entry is “inactive”. With `C[C@H]1CCCCO[C@@H](CN(C)S(=O)(=O)c2ccc(Cl)cc2)[C@@H](C)CN([C@@H](C)CO)C(=O)c2cc(NS(=O)(=O)c3ccccc3)ccc2O1`, the Potency was 31.6 µM (active).

In the case of `c1ccn2c(c1)nc1c2nc2ccccn21`, the Potency result is “inactive”.

As for `C=CCNC(=O)C1CC(=O)N(c2ccc(OCC(=O)N3CCCC3)cc2)C1` (stereo not given), the Potency entry is “inactive”. The value for `CC(C)C(OC(=O)c1ccccc1)c1nccc2ccccc12` (stereo not given) was “inactive”; that for `CCCCCCn1c(=O)n2n(c1=O)[C@@H]1CN(S(=O)(=O)c3ccc(C)cc3)C[C@]1(O)[C@@H](OC(=O)NC1CCCC1)C2` was 44.7 µM (active).

Consider `N#C/C(=C\c1ccc(-c2ccccc2C(=O)O)o1)c1nc2ccccc2[nH]1`, for which the Potency result was “inactive”. Take `O=C1[C@H](Cc2ccccc2)NCC=CC[C@@H](c2ccc(Cl)cc2)N1Cc1ccccc1`: the Potency was 35.5 µM (active). In the case of `Cc1cccc2cc3c(NC(=O)C(C)(C)C)nn(CC(C)C)c3nc12`, the Potency result is “inactive”. Turning to `CCOc1ccc2nc(NCCN=C(S)NCCCN(C)C)c(C#N)cc2c1`, the Potency entry is “inactive”.

With `COc1ccc(OCC(=O)OCC(=O)NC2CCCCC2C)cc1` (stereo not given), the Potency result was “inactive”. Take `CC1CCc2c(sc3ncn(CC(=O)N4CCCCC4)c(=O)c23)C1` (stereo not given): the Potency entry is “inactive”. As to `C[C@@H]1C(c2cccc(Cl)c2)=NN(c2ccc(Br)cc2)[C@H]1C(=O)N1CCOC1=O`, the Potency result was “inactive”.

Consider `O=C(CCn1c(=S)oc2ccccc21)Nc1ccccc1F`, for which the Potency result was “inactive”. Take `Cc1cc2c(cc1C)NC(CC(=O)Nc1ccccc1)C(=O)N2` (stereo not given): the Potency entry was “inactive”.

On to `COCCn1c(SCC(=O)NCc2ccc(OC)c(OC)c2)nc2ccccc21`, for which the Potency entry is “inactive”. With `CN1CCN(c2ccc(-c3ccc4ccccc4n3)cc2)CC1`, the Potency result was “inactive”. For the compound `FC(F)(F)c1ccccc1/C=N/Nc1ccccn1`, the Potency entry is “inactive”. The value for `CC(C)C[C@H]1CNC(=S)N1C[C@H]1CCCN1C[C@H](Cc1ccc(O)cc1)N1C[C@H](Cc2ccc(O)cc2)N(CCc2ccccc2)C1=S` was 15.8 µM (active).
